# From PMC7862700, “An all-to-all approach to the identification of sequence-specific readers for epigenetic DNA modifications on cytosine”
# Key:
# Assay in all cases: DAPPL (digital affinity profiling via proximity ligation, sequencing); 10 mM Tris-HCl pH 7.5, 50 mM NaCl, 1 mM DTT, 4% glycerol, room temperature, 30 min; GST-TFs on glutathione beads, 16-mer random dsDNA library, 0.1% formaldehyde crosslink after washing; high values mean tight binding
# FLI1 = target: T1, FLI1 (Homo sapiens, UniProt Q01543 1-452); conditions: protein: recombinant; tags: N-terminal GST; dsDNA, one strand shown
# T1 sequence: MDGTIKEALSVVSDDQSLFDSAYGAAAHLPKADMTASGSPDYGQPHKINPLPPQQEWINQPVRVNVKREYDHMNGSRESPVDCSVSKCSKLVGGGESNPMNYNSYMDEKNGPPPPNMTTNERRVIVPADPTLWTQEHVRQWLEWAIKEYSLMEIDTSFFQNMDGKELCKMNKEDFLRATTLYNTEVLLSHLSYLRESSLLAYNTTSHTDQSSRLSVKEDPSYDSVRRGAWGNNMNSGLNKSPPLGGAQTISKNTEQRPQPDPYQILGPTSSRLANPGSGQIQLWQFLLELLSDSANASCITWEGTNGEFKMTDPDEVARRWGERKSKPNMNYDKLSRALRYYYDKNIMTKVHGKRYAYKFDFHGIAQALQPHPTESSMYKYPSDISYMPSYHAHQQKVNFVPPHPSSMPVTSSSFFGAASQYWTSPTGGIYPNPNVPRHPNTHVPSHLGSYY
# Method in brief: (§1)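 The binding signal reported is, for every hexamer, its read frequency for a factor over its read frequency for the tag-only sample. Reads came from pools of yeast-expressed, GST-fused human transcription factors on glutathione beads, barcoded with DNA and mixed with that sample, which were incubated with 200 nmole of a random double-stranded 16-mer DNA library in Tris/NaCl/DTT/glycerol buffer at room temperature for 30 min. After washing, the pools were crosslinked with 0.1% formaldehyde, proximity-ligated with BsaI/T4 ligase for 1 h at 37 °C, PCR-amplified and sequenced on an Illumina NextSeq500.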
# ELK1 = target: T2, ELK1 (Homo sapiens, UniProt P19419 1-428); conditions: protein: recombinant; tags: N-terminal GST; dsDNA, one strand shown
# T2 sequence: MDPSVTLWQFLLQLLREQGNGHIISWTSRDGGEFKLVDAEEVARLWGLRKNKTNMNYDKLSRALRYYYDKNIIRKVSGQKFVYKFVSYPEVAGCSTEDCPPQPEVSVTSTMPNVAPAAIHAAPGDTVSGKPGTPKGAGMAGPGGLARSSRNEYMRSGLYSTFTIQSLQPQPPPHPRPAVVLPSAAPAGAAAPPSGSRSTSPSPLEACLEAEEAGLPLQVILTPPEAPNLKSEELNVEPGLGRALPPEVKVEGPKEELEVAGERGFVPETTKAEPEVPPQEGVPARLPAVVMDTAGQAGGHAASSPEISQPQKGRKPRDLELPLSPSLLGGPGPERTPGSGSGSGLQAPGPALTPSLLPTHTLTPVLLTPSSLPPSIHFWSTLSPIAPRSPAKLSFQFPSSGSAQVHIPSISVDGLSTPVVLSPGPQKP
# Method in brief: as §1
# GABPA = target: T3, GABPA (Homo sapiens, UniProt Q06546 1-454); conditions: protein: recombinant; tags: N-terminal GST; dsDNA, one strand shown
# T3 sequence: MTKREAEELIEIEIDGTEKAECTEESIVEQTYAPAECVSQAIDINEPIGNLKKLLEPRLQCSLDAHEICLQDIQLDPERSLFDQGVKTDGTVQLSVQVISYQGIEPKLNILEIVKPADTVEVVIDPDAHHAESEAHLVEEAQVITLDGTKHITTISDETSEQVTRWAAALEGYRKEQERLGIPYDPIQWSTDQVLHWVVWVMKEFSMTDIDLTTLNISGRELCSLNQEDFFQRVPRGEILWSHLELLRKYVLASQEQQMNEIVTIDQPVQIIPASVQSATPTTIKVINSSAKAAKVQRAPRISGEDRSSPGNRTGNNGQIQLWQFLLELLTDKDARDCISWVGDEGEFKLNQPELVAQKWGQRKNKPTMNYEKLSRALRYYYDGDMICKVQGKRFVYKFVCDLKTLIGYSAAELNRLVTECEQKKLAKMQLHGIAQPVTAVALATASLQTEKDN
# Method in brief: as §1
# ERG = target: T4, ERG (Homo sapiens, UniProt P11308 1-479); conditions: protein: recombinant; tags: N-terminal GST; dsDNA, one strand shown
# T4 sequence: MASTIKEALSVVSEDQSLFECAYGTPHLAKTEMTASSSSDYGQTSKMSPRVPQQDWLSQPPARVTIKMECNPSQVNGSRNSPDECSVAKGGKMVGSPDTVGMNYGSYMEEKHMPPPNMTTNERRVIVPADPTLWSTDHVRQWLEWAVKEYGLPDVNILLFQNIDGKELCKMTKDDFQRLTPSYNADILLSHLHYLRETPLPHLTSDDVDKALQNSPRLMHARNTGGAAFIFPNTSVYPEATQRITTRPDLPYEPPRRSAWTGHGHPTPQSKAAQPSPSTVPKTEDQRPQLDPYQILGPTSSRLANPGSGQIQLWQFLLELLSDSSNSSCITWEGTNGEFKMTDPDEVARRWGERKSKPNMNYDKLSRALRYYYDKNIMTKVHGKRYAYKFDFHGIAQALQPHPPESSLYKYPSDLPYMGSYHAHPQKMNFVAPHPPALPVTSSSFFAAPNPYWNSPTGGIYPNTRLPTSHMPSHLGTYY
# Method in brief: as §1
# ELF1 = ELF1 (Homo sapiens, UniProt P32519 1-619); conditions: protein: recombinant; tags: N-terminal GST; dsDNA, one strand shown
# Chain of ELF1 (P32519 whole entry): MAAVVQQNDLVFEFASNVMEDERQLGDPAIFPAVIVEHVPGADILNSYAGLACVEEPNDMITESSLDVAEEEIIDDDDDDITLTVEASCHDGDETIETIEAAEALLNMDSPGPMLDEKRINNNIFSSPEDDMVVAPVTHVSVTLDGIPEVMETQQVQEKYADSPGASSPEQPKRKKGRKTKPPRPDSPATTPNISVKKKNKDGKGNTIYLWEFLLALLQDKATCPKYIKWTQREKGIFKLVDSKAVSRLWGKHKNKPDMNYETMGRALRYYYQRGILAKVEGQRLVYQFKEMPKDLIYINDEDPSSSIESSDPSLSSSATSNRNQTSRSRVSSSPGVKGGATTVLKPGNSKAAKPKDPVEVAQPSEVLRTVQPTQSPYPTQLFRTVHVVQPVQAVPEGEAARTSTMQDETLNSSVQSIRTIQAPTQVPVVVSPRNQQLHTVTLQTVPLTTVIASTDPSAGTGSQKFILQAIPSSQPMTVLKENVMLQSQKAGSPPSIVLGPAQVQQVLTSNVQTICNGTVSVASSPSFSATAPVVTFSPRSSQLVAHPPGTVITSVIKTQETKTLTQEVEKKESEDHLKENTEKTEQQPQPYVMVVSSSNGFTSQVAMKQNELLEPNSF
# Method in brief: as §1
# EHF = target: T5, EHF (Homo sapiens, UniProt Q9NZC4 1-300); conditions: protein: recombinant; tags: N-terminal GST; dsDNA, one strand shown
# T5 sequence: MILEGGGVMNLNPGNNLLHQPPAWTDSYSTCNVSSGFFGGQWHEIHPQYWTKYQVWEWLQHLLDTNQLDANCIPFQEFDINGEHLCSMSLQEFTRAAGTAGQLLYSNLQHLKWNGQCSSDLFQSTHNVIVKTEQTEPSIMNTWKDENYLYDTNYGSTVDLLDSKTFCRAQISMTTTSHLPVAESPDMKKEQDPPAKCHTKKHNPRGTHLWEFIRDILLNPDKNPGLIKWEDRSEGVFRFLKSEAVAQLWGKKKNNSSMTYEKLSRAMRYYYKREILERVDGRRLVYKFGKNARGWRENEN
# Method in brief: as §1
# SPI1 = SPI1 (Homo sapiens, UniProt P17947 1-270); conditions: protein: recombinant; tags: N-terminal GST; dsDNA, one strand shown
# Method in brief: as §1
# SPIB = SPIB (Homo sapiens, UniProt Q01892 1-262); conditions: protein: recombinant; tags: N-terminal GST; dsDNA, one strand shown
# Chain of SPIB (Q01892 whole entry): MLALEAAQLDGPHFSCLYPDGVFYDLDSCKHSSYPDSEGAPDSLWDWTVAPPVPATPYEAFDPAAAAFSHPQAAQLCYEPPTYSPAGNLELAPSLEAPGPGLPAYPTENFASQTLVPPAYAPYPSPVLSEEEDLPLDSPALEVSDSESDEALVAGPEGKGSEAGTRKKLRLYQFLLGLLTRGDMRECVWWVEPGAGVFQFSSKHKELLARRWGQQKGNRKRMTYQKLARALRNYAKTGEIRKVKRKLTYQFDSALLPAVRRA
# Method in brief: as §1
# ELK3 = target: T6, ELK3 (Homo sapiens, UniProt P41970 1-407); conditions: protein: recombinant; tags: N-terminal GST; dsDNA, one strand shown
# T6 sequence: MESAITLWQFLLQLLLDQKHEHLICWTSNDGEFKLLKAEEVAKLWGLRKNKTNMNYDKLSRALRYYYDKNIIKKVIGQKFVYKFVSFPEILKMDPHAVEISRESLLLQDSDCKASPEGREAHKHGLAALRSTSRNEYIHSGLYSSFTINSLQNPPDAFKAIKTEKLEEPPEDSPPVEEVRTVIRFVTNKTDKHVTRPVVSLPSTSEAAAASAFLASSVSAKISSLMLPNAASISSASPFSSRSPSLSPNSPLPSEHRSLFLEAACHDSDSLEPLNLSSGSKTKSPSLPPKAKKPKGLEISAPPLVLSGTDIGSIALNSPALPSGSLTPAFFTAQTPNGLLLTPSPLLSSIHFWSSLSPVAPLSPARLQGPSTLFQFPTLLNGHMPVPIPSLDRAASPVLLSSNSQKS
# Method in brief: as §1
# FEV = target: T7, FEV (Homo sapiens, UniProt Q99581 1-238); conditions: protein: recombinant; tags: N-terminal GST; dsDNA, one strand shown
# T7 sequence: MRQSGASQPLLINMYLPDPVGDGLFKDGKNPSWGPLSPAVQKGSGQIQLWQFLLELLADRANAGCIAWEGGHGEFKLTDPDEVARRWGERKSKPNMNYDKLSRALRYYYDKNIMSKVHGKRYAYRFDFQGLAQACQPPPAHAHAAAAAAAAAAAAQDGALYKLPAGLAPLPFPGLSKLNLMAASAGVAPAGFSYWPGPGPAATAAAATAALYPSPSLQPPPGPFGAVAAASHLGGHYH
# Method in brief: as §1
# ETV5 = ETV5 (Homo sapiens, UniProt P41161 1-510); conditions: protein: recombinant; tags: N-terminal GST; dsDNA, one strand shown
# Chain of ETV5 (P41161 whole entry): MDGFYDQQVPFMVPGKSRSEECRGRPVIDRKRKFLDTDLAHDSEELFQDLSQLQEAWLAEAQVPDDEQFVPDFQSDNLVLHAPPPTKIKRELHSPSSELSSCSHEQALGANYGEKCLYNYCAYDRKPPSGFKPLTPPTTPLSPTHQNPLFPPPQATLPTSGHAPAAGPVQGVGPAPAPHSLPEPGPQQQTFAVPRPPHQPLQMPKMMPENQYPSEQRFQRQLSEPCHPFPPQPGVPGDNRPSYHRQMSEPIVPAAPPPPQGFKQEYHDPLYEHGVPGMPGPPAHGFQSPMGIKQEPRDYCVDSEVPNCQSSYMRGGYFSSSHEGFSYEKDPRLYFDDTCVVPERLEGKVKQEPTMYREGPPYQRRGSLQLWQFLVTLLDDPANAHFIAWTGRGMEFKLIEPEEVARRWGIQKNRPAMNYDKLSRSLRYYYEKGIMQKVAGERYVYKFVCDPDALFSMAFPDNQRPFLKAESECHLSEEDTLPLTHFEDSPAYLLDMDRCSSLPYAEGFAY
# Method in brief: as §1
# HSF1 = HSF1 (Homo sapiens, UniProt Q00613 1-529); conditions: protein: recombinant; tags: N-terminal GST; chain copies: 3; dsDNA, one strand shown
# Chain of HSF1 (Q00613 whole entry): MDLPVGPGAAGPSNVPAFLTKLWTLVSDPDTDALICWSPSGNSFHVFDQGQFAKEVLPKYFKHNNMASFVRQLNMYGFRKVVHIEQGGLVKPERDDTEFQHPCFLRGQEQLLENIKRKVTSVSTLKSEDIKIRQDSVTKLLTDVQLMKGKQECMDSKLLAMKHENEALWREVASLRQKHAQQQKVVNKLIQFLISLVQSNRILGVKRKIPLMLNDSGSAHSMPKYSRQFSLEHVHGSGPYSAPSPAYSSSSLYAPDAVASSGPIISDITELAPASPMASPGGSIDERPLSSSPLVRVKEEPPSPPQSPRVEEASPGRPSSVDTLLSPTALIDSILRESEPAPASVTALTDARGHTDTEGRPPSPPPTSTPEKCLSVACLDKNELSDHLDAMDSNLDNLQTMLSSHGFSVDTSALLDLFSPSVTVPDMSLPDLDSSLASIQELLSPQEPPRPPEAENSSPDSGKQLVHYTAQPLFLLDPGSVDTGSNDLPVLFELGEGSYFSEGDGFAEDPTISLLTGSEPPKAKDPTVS
# Method in brief: as §1
# SPIC = target: T8, SPIC (Homo sapiens, UniProt Q8N5J4 1-248); conditions: protein: recombinant; tags: N-terminal GST; dsDNA, one strand shown
# T8 sequence: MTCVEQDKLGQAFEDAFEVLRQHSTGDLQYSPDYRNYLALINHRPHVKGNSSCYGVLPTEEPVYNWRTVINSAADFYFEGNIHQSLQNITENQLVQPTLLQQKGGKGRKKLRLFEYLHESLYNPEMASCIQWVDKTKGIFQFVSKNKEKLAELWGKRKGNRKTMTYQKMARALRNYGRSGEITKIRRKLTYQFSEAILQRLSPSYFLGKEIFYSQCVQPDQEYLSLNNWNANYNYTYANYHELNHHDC
# Method in brief: as §1
# ELF4 = ELF4 (Homo sapiens, UniProt Q99607 1-663); conditions: protein: recombinant; tags: N-terminal GST; dsDNA, one strand shown
# Chain of ELF4 (Q99607 whole entry): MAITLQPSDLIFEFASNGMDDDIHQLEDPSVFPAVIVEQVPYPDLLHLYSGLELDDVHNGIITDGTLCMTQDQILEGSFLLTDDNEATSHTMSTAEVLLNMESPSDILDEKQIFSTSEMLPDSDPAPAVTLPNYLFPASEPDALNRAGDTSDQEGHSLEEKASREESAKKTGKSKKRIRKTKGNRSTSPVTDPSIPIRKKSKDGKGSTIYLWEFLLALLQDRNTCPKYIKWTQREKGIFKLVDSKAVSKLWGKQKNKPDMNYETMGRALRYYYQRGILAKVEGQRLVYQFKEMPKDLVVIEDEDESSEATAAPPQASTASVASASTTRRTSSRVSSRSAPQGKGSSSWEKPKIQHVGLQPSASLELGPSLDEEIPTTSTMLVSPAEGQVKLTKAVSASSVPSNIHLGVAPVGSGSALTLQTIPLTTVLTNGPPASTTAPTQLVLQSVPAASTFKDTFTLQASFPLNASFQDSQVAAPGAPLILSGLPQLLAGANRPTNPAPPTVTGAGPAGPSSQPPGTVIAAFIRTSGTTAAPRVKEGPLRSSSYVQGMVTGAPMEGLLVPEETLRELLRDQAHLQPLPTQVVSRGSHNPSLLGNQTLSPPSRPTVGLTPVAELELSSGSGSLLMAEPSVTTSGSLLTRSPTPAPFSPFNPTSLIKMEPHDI
# Method in brief: as §1
# ELK4 = target: T9, ELK4 (Homo sapiens, UniProt P28324-2 1-405); conditions: protein: recombinant; tags: N-terminal GST; dsDNA, one strand shown
# T9 sequence: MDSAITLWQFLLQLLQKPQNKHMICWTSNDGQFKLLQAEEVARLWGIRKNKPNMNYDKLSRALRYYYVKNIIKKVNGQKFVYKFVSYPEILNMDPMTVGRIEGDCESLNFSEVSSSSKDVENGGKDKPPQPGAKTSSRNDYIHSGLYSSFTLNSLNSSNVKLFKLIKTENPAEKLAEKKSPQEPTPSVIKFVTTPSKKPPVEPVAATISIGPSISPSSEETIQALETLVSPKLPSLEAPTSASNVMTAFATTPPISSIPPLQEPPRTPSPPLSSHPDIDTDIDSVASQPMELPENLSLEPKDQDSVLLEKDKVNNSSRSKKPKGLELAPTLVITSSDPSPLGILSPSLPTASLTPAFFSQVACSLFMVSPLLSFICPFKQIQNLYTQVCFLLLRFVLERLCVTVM
# Method in brief: as §1
# ETV2 = target: T10, ETV2 (Homo sapiens, UniProt O00321 1-342); conditions: protein: recombinant; tags: N-terminal GST; dsDNA, one strand shown
# T10 sequence: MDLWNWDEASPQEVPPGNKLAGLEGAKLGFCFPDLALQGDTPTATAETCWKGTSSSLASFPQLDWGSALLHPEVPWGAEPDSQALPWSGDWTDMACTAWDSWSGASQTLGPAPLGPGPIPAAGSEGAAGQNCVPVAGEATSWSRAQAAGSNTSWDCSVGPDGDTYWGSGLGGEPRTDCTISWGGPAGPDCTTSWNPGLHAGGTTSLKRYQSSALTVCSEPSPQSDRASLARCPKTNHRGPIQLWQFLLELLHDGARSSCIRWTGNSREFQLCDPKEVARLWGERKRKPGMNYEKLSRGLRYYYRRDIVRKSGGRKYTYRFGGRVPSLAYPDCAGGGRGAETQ
# Method in brief: as §1
# ELF3 = target: T11, ELF3 (Homo sapiens, UniProt P78545 1-371); conditions: protein: recombinant; tags: N-terminal GST; dsDNA, one strand shown
# T11 sequence: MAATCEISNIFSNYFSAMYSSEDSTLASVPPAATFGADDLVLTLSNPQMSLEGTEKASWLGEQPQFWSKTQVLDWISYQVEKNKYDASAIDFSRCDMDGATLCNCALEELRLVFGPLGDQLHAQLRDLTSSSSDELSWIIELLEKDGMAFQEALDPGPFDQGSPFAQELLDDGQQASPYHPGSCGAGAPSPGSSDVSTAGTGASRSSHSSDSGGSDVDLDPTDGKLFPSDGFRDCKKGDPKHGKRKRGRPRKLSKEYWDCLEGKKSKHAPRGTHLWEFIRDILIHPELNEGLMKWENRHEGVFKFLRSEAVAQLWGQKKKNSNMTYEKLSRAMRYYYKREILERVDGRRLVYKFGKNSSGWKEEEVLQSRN
# Method in brief: as §1
# ETV1 = ETV1 (Homo sapiens, UniProt P50549 1-477); conditions: protein: recombinant; tags: N-terminal GST; dsDNA, one strand shown
# Chain of ETV1 (P50549 whole entry): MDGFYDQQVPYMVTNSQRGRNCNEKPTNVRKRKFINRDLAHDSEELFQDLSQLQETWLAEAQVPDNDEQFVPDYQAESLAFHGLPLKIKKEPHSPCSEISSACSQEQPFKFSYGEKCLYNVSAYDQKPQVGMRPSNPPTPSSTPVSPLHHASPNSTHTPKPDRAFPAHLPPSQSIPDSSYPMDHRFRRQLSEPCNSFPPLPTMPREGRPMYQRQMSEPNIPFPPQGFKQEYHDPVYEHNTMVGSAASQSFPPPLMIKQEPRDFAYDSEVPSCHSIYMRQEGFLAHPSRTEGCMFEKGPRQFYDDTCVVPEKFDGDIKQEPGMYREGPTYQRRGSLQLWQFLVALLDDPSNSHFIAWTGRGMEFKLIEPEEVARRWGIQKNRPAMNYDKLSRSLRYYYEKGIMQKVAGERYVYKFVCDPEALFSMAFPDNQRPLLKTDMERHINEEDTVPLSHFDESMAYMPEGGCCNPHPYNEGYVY
# Method in brief: as §1
sequence,measurement,setting,value
AATGGG,binding signal,FLI1,"1.26 fold enrichment (6-mer frequency, TF over GST control)"
same,binding signal,ELK1,"1.24 fold enrichment (6-mer frequency, TF over GST control)"
same,binding signal,GABPA,"1.18 fold enrichment (6-mer frequency, TF over GST control)"
same,binding signal,ERG,"1.16 fold enrichment (6-mer frequency, TF over GST control)"
same,binding signal,ELF1,"1.2 fold enrichment (6-mer frequency, TF over GST control)"
same,binding signal,EHF,"1.29 fold enrichment (6-mer frequency, TF over GST control)"
same,binding signal,SPI1,"1.34 fold enrichment (6-mer frequency, TF over GST control)"
same,binding signal,SPIB,"1.22 fold enrichment (6-mer frequency, TF over GST control)"
same,binding signal,ELK3,"1.08 fold enrichment (6-mer frequency, TF over GST control)"
same,binding signal,FEV,"1.25 fold enrichment (6-mer frequency, TF over GST control)"
same,binding signal,ETV5,"1.28 fold enrichment (6-mer frequency, TF over GST control)"
same,binding signal,HSF1,"1.02 fold enrichment (6-mer frequency, TF over GST control)"
same,binding signal,SPIC,"1.26 fold enrichment (6-mer frequency, TF over GST control)"
same,binding signal,ELF4,"1.16 fold enrichment (6-mer frequency, TF over GST control)"
same,binding signal,ELK4,"1.27 fold enrichment (6-mer frequency, TF over GST control)"
same,binding signal,ETV2,"1.22 fold enrichment (6-mer frequency, TF over GST control)"
same,binding signal,ELF3,"1.13 fold enrichment (6-mer frequency, TF over GST control)"
same,binding signal,ETV1,"1.21 fold enrichment (6-mer frequency, TF over GST control)"
